According to PubChem BioAssay (NCATS):
Results filed as inconclusive are left out. Activity calls are given as the source filed them. Calls come from the whole dose curve; as a rule, active = well fitted cell-killing curve with a large enough effect; inconclusive = small, poorly fitted or top-dose-only effect, or effect the other way; inactive = no such curve, though single readings can be large or run the other way.

Key:
[1] = Quantitative High-Throughput drug screen in 47 multiple myeloma cell lines against the NCATS MIPE library collection: MM1R_ATCC cell viability assay (AID 1918981); note: nearly all actives have a fitted effect of over 35% in size
How it was run: (§1)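 qHTS format: cells plated (500/well), pin-dosed with MIPE 4.0 compounds, kept 48 h at 37 °C. Readout was CellTiter-Glo luminescence, median RLU.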

[2] = Quantitative High-Throughput drug screen in 47 multiple myeloma cell lines against the NCATS MIPE library collection: LP1_DSMZ cell viability assay (AID 1918982); note: nearly all actives have a fitted effect of over 35% in size
How it was run: as §1

[3] = Quantitative High-Throughput drug screen in 47 multiple myeloma cell lines against the NCATS MIPE library collection: KMS28PE_JCRB cell viability assay (AID 1918983); note: nearly all actives have a fitted effect of over 35% in size
How it was run: as §1

[4] = Quantitative High-Throughput drug screen in 47 multiple myeloma cell lines against the NCATS MIPE library collection: KMS34_JCRB cell viability assay (AID 1918985); note: nearly all actives have a fitted effect of over 40% in size
How it was run: as §1

[5] = Quantitative High-Throughput drug screen in 47 multiple myeloma cell lines against the NCATS MIPE library collection: OCIMY7_PLB cell viability assay (AID 1918987); conditions: OCI-MY7 myeloma viability, CellTiter-Glo ATP, 48 h; viability (% of DMSO): at 45.8 µM (top of the series); note: nearly all actives have a fitted effect of over 65% in size
How it was run: as §1

[6] = Quantitative High-Throughput drug screen in 47 multiple myeloma cell lines against the NCATS MIPE library collection: OCIMY5_PLB cell viability assay (AID 1918988); note: nearly all actives have a fitted effect of over 65% in size
How it was run: as §1

[7] = Quantitative High-Throughput drug screen in 47 multiple myeloma cell lines against the NCATS MIPE library collection: OPM1_PLB cell viability assay (AID 1918989); note: nearly all actives have a fitted effect of over 40% in size
How it was run: as §1

[8] = Quantitative High-Throughput drug screen in 47 multiple myeloma cell lines against the NCATS MIPE library collection: SKMM1_PLB cell viability assay (AID 1919863); conditions: SKMM1 myeloma viability, CellTiter-Glo ATP, 48 h; viability: hits give low values; note: nearly all actives have a fitted effect of over 35% in size
How it was run: as §1

[9] = Quantitative High-Throughput drug screen in 47 multiple myeloma cell lines against the NCATS MIPE library collection: U266_ATCC cell viability assay (AID 1919864); note: nearly all actives have a fitted effect of over 35% in size
How it was run: as §1

[10] = Quantitative High-Throughput drug screen in 47 multiple myeloma cell lines against the NCATS MIPE library collection: XG6_PLB cell viability assay (AID 1919865); note: nearly all actives have a fitted effect of over 40% in size
How it was run: as §1

[11] = Quantitative High-Throughput drug screen in 47 multiple myeloma cell lines against the NCATS MIPE library collection: XG1_PLB cell viability assay (AID 1919866); note: nearly all actives have a fitted effect of over 35% in size
How it was run: as §1

[12] = Quantitative High-Throughput drug screen in 47 multiple myeloma cell lines against the NCATS MIPE library collection: VP6_DJ cell viability assay (AID 1919867); note: nearly all actives have a fitted effect of over 40% in size
How it was run: as §1

[13] = Quantitative High-Throughput drug screen in 47 multiple myeloma cell lines against the NCATS MIPE library collection: UTMC2_PLB cell viability assay (AID 1919868); conditions: CellTiter-Glo ATP luminescence, 48 h; viability (% of DMSO control): at 45.8 µM (top of the series); note: nearly all actives have a fitted effect of over 55% in size
How it was run: as §1

[14] = Quantitative High-Throughput drug screen in 47 multiple myeloma cell lines against the NCATS MIPE library collection: PE2_PLB cell viability assay (AID 1919869); note: nearly all actives have a fitted effect of over 35% in size
How it was run: as §1

[15] = Quantitative High-Throughput drug screen in 47 multiple myeloma cell lines against the NCATS MIPE library collection: PCM6_Riken cell viability assay (AID 1919870); note: nearly all actives have a fitted effect of over 30% in size
How it was run: as §1

[16] = Quantitative High-Throughput drug screen in 47 multiple myeloma cell lines against the NCATS MIPE library collection: RPMI8226_ATCC cell viability assay (AID 1919871); note: nearly all actives have a fitted effect of over 30% in size
How it was run: as §1

[17] = Quantitative High-Throughput drug screen in 47 multiple myeloma cell lines against the NCATS MIPE library collection: OPM2_DSMZ cell viability assay (AID 1919872); note: nearly all actives have a fitted effect of over 30% in size
How it was run: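 We plated 500 myeloma cells per well, pinned in MIPE 4.0 compounds, and incubated for 48 hours at 37C. ATP was then quantified with CellTiter-Glo, with DMSO and media-only wells defining 100% and 0%.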

[18] = Quantitative High-Throughput drug screen in 47 multiple myeloma cell lines against the NCATS MIPE library collection: KMS11_JCRBsus cell viability assay (AID 1919873); note: nearly all actives have a fitted effect of over 50% in size
How it was run: as §1

[19] = Quantitative High-Throughput drug screen in 47 multiple myeloma cell lines against the NCATS MIPE library collection: KMS28BM_JCRB cell viability assay (AID 1919874); note: nearly all actives have a fitted effect of over 35% in size
How it was run: as §1

[20] = Quantitative High-Throughput drug screen in 47 multiple myeloma cell lines against the NCATS MIPE library collection: L363_DSMZ cell viability assay (AID 1918984); note: nearly all actives have a fitted effect of over 40% in size
How it was run: as §1
Potency is the fitted concentration of half-maximal effect.

O=C(C=CC#Cc1cccc(NS(=O)(=O)c2ccccc2)c1)NO
active: Potency [1] 1480 nM | Potency [2] 935 nM | Potency [3] 1870 nM | Potency [4] 935 nM | Potency [5] 372 nM | Potency [6] 1180 nM | Potency [7] 2350 nM | Potency [8] 2350 nM | Potency [9] 2090 nM | Potency [10] 5260 nM | Potency [11] 1870 nM | Potency [12] 1180 nM | Potency [13] 833 nM | Potency [14] 3320 nM | Potency [15] 1660 nM | Potency [16] 2640 nM | Potency [17] 2350 nM | Potency [18] 662 nM | Potency [19] 833 nM

C[N+](C)([O-])CCNc1ccc(NCC[N+](C)(C)[O-])c2c1C(=O)c1c(O)ccc(O)c1C2=O
active: Potency [1] 18700 nM | Potency [10] 13200 nM
inactive: Potency [2] | Potency [3] | Potency [20] | Potency [12] | Potency [14] | Potency [16] | Potency [17] | Potency [18] | Potency [19]

Oc1cc(-c2nc(-c3ccccc3)[nH]c2-c2ccncc2)ccc1Cl
active: Potency [1] 14800 nM | Potency [3] 20900 nM | Potency [20] 332 nM | Potency [6] 18700 nM | Potency [8] 16600 nM | Potency [9] 16600 nM | Potency [10] 2350 nM | Potency [11] 2350 nM | Potency [12] 3720 nM | Potency [13] 7430 nM | Potency [14] 5260 nM | Potency [15] 2960 nM | Potency [16] 16600 nM | Potency [18] 14800 nM
inactive: Potency [2]

N#CC(=C(O)c1ccc(Cl)cc1Cl)c1nc2cc(Cl)ccc2c(=O)[nH]1
inactive: Potency [1] | Potency [2] | Potency [3] | Potency [20] | Potency [5] | Potency [7] | Potency [9] | Potency [13] | Potency [16] | Potency [17] | Potency [18]
active: Potency [12] 16600 nM

Nc1nc(=O)n([C@H]2CSC(CO)O2)cc1F (stereo not given in full)
inactive: Potency [1] | Potency [2] | Potency [3] | Potency [20] | viability [8] 114% | Potency [10] | Potency [11] | Potency [12] | Potency [14] | Potency [15] | Potency [16]

Oc1cc2c(cc1O)C1c3ccc(O)c(O)c3OCC1(O)C2 (stereo not given)
active: Potency [14] 20900 nM
inactive: Potency [1] | Potency [2] | Potency [3] | Potency [4] | Potency [5] | Potency [6] | Potency [7] | viability [8] 120% | Potency [9] | Potency [10] | Potency [11] | Potency [16] | Potency [17] | Potency [18] | Potency [19]

CCS(=O)(=O)Nc1ccc2[nH]c(O)c(C(=Nc3ccc(CN4CCCCC4)cc3)c3ccccc3)c2c1
active: Potency [1] 526 nM | Potency [2] 7430 nM | Potency [3] 1050 nM | Potency [20] 52.6 nM | Potency [5] 66.2 nM | Potency [6] 2090 nM | Potency [7] 332 nM | Potency [8] 5900 nM | Potency [10] 3320 nM | Potency [11] 1320 nM | Potency [12] 590 nM | Potency [13] 93.5 nM | Potency [14] 469 nM | Potency [15] 3720 nM | Potency [16] 332 nM | Potency [17] 833 nM | Potency [18] 166 nM | Potency [19] 132 nM

c1coc(CNc2ncnc3nc[nH]c23)c1
inactive: Potency [1] | Potency [2] | Potency [3] | Potency [9] | Potency [10] | Potency [11] | Potency [13] | Potency [17] | Potency [18] | Potency [19]
active: Potency [20] 11800 nM | Potency [6] 2090 nM | Potency [12] 18700 nM

CC[C@@]1([C@@H]2O[C@@H]([C@H]3O[C@@](O)(CO)[C@H](C)C[C@H]3C)C[C@H]2C)CC[C@H]([C@]2(C)CC[C@]3(C[C@H](O)[C@@H](C)[C@@H]([C@@H](C)[C@@H](OC)[C@H](C)C(=O)O)O3)O2)O1
active: Potency [1] 229 nM | Potency [2] 64.5 nM | Potency [3] 512 nM | Potency [4] 724 nM | Potency [5] 229 nM | Potency [6] 102 nM | Potency [7] 162 nM | Potency [8] 323 nM | Potency [9] 363 nM | Potency [10] 257 nM | Potency [11] 363 nM | Potency [12] 512 nM | Potency [14] 323 nM | Potency [16] 229 nM | Potency [17] 144 nM | Potency [18] 288 nM | Potency [19] 575 nM

CC1(C)CC(O)CC(C)(C)N1[O]
inactive: Potency [1] | Potency [2] | Potency [3] | Potency [20] | Potency [7] | Potency [10] | Potency [11] | Potency [14] | Potency [15] | Potency [16] | Potency [17] | Potency [18]

Cc1cnn(C)c1C(=O)Nc1cc(Nc2ccc3c(C=Cc4ccccn4)n[nH]c3c2)ccc1F
active: Potency [1] 26400 nM | Potency [2] 20900 nM | Potency [3] 29600 nM | Potency [20] 4690 nM | Potency [7] 4690 nM | Potency [8] 20900 nM | Potency [9] 20900 nM | Potency [10] 5900 nM | Potency [11] 4690 nM | Potency [12] 10500 nM | Potency [13] 10500 nM | Potency [14] 2640 nM | Potency [15] 4690 nM | Potency [16] 26400 nM | Potency [18] 11800 nM | Potency [19] 20900 nM

CC(=O)O[C@H]1C[C@@H]2CC[C@H]3[C@H]4C[C@H]([N+]5(C)CCCCC5)[C@@H](OC(C)=O)[C@@]4(C)CC[C@@H]3[C@@]2(C)C[C@H]1N1CCCCC1
inactive: Potency [1] | Potency [2] | Potency [20] | Potency [5] | Potency [7] | viability [8] 143% | Potency [9] | Potency [10] | Potency [12] | Potency [13] | Potency [14] | Potency [15] | Potency [16] | Potency [18] | Potency [19]
active: Potency [3] 332 nM

Cn1cc(C2=C(c3c4n(c5ccccc35)CCC(CN)C4)C(=O)NC2=O)c2ccccc21 (stereo not given)
active: Potency [1] 11800 nM | Potency [2] 10500 nM | Potency [3] 18700 nM | Potency [20] 7430 nM | Potency [5] 7430 nM | Potency [6] 8330 nM | Potency [7] 7430 nM | Potency [8] 20900 nM | Potency [9] 16600 nM | Potency [10] 7430 nM | Potency [12] 6620 nM | Potency [14] 7430 nM | Potency [15] 5260 nM | Potency [16] 18700 nM | Potency [17] 18700 nM | Potency [18] 7430 nM | Potency [19] 10500 nM

C=CC[C@@H]1C=C(C)C[C@H](C)C[C@H](OC)[C@H]2O[C@@](O)(C(=O)C(=O)N3CCCC[C@H]3C(=O)O[C@H](C(C)=C[C@@H]3CC[C@H](O)[C@H](OC)C3)[C@@H](C)[C@@H](O)CC1=O)[C@@H](C)C[C@@H]2OC
active: Potency [1] 833 nM | Potency [2] 3320 nM | Potency [3] 2350 nM | Potency [20] 1180 nM | Potency [5] 2090 nM | Potency [6] 662 nM | Potency [7] 2640 nM | Potency [8] 1180 nM | Potency [10] 1480 nM | Potency [11] 2350 nM | Potency [12] 833 nM | Potency [13] 2960 nM | Potency [14] 2640 nM | Potency [15] 935 nM | Potency [16] 2090 nM | Potency [18] 833 nM | Potency [19] 833 nM
